According to the supplement of paper PMC11732987, “Enantioselective OTUD7B fragment discovery through chemoproteomics screening and high-throughput optimisation” (Communications Chemistry, 2025):

What was measured:
Experiment in all cases: log2 ratio of Biotin-Ahx-Ub-VS probe labelling (compound/DMSO); higher = less target engagement, active = hit call of the paper (q ≤ 0.05, log2 ratio ≤ -1)
Conditions in all cases: treatment time: 3 h
[1] = compound: CCC1N(CCc2sccc12)C(=O)CCl
Outline: (§1)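 Compound at 50 or 200 µM, or DMSO, was applied for 3 h in triplicate to HEK293T lysate (495 µg per sample, Tris/CHAPS/IGEPAL buffer with protease inhibitors), after which Biotin-Ahx-Ub-VS was added at 0.5 µM final for 1 h. The labelled DUBs were pulled down with NeutrAvidin, digested with LysC and trypsin, and run by diaPASEF LC-MS/MS. Ratios are averaged base-two logs of compound over DMSO from median-normalised label-free quantities by unpaired t-test, counting only proteins with at least 2 unique peptides.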

[2] = compound: CN1c2ccccc2C(CS1(=O)=O)NC(=O)CCl
Outline: as §1

[3] = compound: Cl.ClCC(=O)N1CCc2ncncc2C1
Outline: as §1

[4] = compound: Cl.Cn1ncc2C(CCCc12)NC(=O)CCl
Outline: as §1

[5] = compound: ClCC(=O)NC1CCOc2ccccc12
Outline: as §1

[6] = compound: ClCC(=O)NC1CCCc2ccccc12
Outline: (§2)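 HEK293T lysate (495 µg per sample, in Tris/CHAPS/IGEPAL buffer with protease inhibitors) was treated in triplicate with compound over a concentration series or DMSO for 3 h, then with Biotin-Ahx-Ub-VS (0.5 µM final) for 1 h. Labelled DUBs were NeutrAvidin-enriched, digested with LysC and trypsin, and run by diaPASEF LC-MS/MS. Spectronaut label-free protein quantities were global-median-normalised. Values are average log2 ratios compound/DMSO from an unpaired t-test, using proteins with ≥2 unique peptides.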

[7] = compound: ClCC(=O)N[C@@H]1CCCc2ccccc12
Outline: as §2

[8] = compound: ClCC(=O)N[C@H]1CCCc2ccccc12
Outline: as §2

[9] = compound: CCC1N(CCc2cc(OC)c(Cl)cc12)C(=O)CCl
Outline: as §1

[10] = compound: CCCC1N(CCc2cc(OC)c(OC)cc12)C(=O)CCl
Outline: as §1

Measured: log2 ratio of Biotin-Ahx-Ub-VS probe labelling

USP54 (UniProt Q70EL1)
UniProt Q70EL1, sequence (Q70EL1 whole entry): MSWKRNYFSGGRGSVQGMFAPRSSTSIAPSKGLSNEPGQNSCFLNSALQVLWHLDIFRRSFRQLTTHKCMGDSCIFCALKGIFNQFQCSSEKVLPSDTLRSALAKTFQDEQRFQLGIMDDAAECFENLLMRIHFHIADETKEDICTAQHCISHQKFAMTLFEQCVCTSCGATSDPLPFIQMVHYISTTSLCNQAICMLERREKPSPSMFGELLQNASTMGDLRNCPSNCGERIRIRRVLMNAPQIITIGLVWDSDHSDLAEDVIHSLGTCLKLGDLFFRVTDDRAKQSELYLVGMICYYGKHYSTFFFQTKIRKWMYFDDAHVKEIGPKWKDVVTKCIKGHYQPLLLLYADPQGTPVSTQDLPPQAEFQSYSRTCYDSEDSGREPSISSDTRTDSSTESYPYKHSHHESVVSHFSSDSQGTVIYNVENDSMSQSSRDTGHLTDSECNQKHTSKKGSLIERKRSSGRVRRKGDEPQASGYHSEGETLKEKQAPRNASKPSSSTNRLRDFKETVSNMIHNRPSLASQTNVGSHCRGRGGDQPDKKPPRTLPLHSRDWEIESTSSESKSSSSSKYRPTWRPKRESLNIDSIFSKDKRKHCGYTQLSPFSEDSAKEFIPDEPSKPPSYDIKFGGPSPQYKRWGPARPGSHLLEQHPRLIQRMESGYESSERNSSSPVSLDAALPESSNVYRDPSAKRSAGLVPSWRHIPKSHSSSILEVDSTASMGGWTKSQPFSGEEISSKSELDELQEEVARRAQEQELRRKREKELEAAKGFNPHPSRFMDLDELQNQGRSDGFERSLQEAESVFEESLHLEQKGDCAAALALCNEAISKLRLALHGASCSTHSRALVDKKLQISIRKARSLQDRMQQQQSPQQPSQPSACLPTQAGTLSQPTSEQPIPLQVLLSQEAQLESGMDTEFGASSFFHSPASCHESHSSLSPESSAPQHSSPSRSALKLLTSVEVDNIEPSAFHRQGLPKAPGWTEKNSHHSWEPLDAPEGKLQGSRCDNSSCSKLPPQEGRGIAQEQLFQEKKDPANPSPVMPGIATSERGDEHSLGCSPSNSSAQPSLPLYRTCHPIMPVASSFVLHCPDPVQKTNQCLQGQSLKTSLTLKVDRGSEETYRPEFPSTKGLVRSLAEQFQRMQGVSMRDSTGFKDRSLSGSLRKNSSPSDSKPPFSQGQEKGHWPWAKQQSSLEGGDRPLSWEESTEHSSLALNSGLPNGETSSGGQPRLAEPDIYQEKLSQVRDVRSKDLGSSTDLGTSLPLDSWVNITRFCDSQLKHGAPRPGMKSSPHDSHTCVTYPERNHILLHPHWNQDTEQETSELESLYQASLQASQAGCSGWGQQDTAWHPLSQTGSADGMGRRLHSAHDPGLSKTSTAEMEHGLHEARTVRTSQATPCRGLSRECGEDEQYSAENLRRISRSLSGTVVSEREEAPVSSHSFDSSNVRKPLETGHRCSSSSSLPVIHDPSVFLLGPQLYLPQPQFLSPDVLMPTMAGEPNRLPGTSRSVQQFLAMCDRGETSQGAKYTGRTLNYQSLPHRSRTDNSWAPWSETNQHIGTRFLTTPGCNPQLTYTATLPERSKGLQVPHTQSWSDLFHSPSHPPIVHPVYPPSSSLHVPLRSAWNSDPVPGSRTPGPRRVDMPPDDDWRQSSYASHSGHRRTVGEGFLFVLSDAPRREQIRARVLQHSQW
active: [3]; compound concentration: 200uM -1.09 | [4]; compound concentration: 200uM -2.4 | [6]; compound concentration: 6.25uM -1.2 | [6]; compound concentration: 12.5uM -1.06 | [8]; compound concentration: 1.56uM -1.07 | [10]; compound concentration: 200uM -2.42
inactive: [1]; compound concentration: 50uM 0.403 | [1]; compound concentration: 200uM -0.685 | [2]; compound concentration: 50uM 0.55 | [2]; compound concentration: 200uM -0.727 | [3]; compound concentration: 50uM 0.0984 | [4]; compound concentration: 50uM 0.166 | [5]; compound concentration: 50uM -0.806 | [5]; compound concentration: 200uM -0.859 | [6]; compound concentration: 0.78uM -0.349 | [6]; compound concentration: 1.56uM -0.87 | [6]; compound concentration: 3.13uM -0.672 | [6]; compound concentration: 25uM -0.646 | [6]; compound concentration: 50uM -0.519 | [6]; compound concentration: 100uM -0.598 | [6]; compound concentration: 200uM -0.947 | [7]; compound concentration: 0.78uM 0.232 | [7]; compound concentration: 1.56uM -0.0979 | [7]; compound concentration: 3.13uM -0.457 | [7]; compound concentration: 6.25uM -0.449 | [7]; compound concentration: 12.5uM -0.888 | [7]; compound concentration: 25uM 0.0566 | [7]; compound concentration: 50uM -0.582 | [7]; compound concentration: 100uM -0.163 | [7]; compound concentration: 200uM -0.256 | [8]; compound concentration: 0.78uM 0.15 | [8]; compound concentration: 3.13uM -0.564 | [8]; compound concentration: 6.25uM -0.753 | [8]; compound concentration: 12.5uM -0.0765 | [8]; compound concentration: 25uM -0.601 | [8]; compound concentration: 50uM -0.182 | [8]; compound concentration: 100uM 0.38 | [8]; compound concentration: 200uM -0.201 | [9]; compound concentration: 50uM -0.125 | [9]; compound concentration: 200uM -0.766 | [10]; compound concentration: 50uM -0.559

ALG13 (UniProt Q9NP73)
UniProt Q9NP73, sequence (Q9NP73 whole entry): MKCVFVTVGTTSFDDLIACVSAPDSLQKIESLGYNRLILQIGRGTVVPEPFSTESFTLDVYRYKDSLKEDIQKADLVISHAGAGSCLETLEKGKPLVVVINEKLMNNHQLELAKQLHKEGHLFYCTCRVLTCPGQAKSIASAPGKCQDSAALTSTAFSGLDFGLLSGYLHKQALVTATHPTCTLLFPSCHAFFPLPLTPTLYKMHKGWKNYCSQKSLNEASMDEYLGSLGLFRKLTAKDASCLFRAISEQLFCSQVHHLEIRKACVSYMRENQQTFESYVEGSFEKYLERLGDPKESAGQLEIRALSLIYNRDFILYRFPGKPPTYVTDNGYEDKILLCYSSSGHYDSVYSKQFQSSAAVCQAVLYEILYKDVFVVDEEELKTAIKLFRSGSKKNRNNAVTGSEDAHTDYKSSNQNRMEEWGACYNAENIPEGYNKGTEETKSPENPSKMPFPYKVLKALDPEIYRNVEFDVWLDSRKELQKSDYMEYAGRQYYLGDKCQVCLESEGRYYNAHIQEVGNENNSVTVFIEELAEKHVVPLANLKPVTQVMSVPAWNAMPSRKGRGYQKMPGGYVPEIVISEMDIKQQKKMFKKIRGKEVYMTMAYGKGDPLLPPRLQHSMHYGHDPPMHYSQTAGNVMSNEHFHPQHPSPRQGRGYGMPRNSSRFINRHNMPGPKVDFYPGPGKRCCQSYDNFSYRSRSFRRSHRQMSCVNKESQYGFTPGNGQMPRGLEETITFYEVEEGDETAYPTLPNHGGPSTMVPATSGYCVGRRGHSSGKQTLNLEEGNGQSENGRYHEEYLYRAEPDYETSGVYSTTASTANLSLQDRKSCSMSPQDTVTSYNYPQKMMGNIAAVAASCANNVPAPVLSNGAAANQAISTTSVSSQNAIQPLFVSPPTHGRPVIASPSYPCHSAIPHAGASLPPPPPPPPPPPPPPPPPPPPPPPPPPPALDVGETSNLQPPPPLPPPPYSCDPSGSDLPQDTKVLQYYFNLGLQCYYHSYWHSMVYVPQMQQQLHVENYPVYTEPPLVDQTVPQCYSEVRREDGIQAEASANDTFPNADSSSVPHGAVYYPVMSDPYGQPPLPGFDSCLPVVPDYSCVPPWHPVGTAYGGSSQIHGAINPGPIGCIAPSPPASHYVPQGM
inactive: [1]; compound concentration: 50uM 0.393 | [1]; compound concentration: 200uM 0.533 | [2]; compound concentration: 50uM 0.284 | [2]; compound concentration: 200uM 0.203 | [3]; compound concentration: 50uM 0.0225 | [3]; compound concentration: 200uM 0.439 | [4]; compound concentration: 50uM 0.238 | [4]; compound concentration: 200uM -0.0439 | [5]; compound concentration: 50uM 0.11 | [5]; compound concentration: 200uM 0.324 | [6]; compound concentration: 0.78uM 0.19 | [6]; compound concentration: 1.56uM 0.107 | [6]; compound concentration: 3.13uM -0.625 | [6]; compound concentration: 6.25uM -0.155 | [6]; compound concentration: 12.5uM -0.336 | [6]; compound concentration: 25uM -0.19 | [6]; compound concentration: 50uM -0.356 | [6]; compound concentration: 100uM 0.221 | [6]; compound concentration: 200uM -0.15 | [7]; compound concentration: 0.78uM 0.187 | [7]; compound concentration: 1.56uM 0.128 | [7]; compound concentration: 3.13uM 0.146 | [7]; compound concentration: 6.25uM 0.328 | [7]; compound concentration: 12.5uM 0.0757 | [7]; compound concentration: 25uM -0.0189 | [7]; compound concentration: 50uM -0.26 | [7]; compound concentration: 100uM -0.0849 | [7]; compound concentration: 200uM 0.156 | [8]; compound concentration: 0.78uM 0.0472 | [8]; compound concentration: 1.56uM -0.48 | [8]; compound concentration: 3.13uM 0.0655 | [8]; compound concentration: 6.25uM -0.00893 | [8]; compound concentration: 12.5uM -0.0224 | [8]; compound concentration: 25uM 0.337 | [8]; compound concentration: 50uM -0.216 | [8]; compound concentration: 100uM 0.0146 | [8]; compound concentration: 200uM -0.203 | [9]; compound concentration: 50uM 0.0103 | [9]; compound concentration: 200uM 0.0355 | [10]; compound concentration: 50uM 0.0738 | [10]; compound concentration: 200uM 0.242

USP10 (UniProt Q14694)
UniProt Q14694, sequence (Q14694 whole entry): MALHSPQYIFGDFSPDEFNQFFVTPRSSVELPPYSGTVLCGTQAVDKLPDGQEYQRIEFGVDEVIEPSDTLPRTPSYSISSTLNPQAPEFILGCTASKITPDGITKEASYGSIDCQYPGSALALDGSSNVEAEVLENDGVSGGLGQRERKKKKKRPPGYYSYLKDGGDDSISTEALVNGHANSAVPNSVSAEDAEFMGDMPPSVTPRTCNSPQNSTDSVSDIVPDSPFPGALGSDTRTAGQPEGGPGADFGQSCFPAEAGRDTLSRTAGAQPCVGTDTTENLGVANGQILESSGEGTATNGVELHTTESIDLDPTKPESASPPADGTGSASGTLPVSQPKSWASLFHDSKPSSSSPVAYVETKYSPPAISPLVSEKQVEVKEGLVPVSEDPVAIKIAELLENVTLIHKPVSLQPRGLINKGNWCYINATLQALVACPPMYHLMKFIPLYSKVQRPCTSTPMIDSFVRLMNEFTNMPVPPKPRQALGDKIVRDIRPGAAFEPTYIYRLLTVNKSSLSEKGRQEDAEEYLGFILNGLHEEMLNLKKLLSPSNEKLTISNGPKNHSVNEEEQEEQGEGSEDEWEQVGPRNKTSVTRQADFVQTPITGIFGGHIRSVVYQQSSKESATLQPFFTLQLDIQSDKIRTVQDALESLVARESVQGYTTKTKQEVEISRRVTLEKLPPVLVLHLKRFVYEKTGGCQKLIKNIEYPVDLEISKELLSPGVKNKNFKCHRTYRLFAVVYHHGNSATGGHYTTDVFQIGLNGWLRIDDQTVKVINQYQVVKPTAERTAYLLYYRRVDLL
inactive: [1]; compound concentration: 50uM -0.19 | [1]; compound concentration: 200uM -0.0252 | [2]; compound concentration: 50uM -0.181 | [2]; compound concentration: 200uM -0.0808 | [3]; compound concentration: 50uM -0.0803 | [3]; compound concentration: 200uM -0.275 | [4]; compound concentration: 50uM -0.122 | [4]; compound concentration: 200uM 0.147 | [5]; compound concentration: 50uM 0.0122 | [5]; compound concentration: 200uM 0.0383 | [6]; compound concentration: 0.78uM -0.0342 | [6]; compound concentration: 1.56uM -0.0587 | [6]; compound concentration: 3.13uM -0.0649 | [6]; compound concentration: 6.25uM -0.0649 | [6]; compound concentration: 12.5uM -0.132 | [6]; compound concentration: 25uM -0.0689 | [6]; compound concentration: 50uM -0.0491 | [6]; compound concentration: 100uM -0.183 | [6]; compound concentration: 200uM -0.0607 | [7]; compound concentration: 0.78uM -0.0933 | [7]; compound concentration: 1.56uM -0.139 | [7]; compound concentration: 3.13uM -0.0782 | [7]; compound concentration: 6.25uM -0.0824 | [7]; compound concentration: 12.5uM -0.0687 | [7]; compound concentration: 25uM -0.0178 | [7]; compound concentration: 50uM 0.00497 | [7]; compound concentration: 100uM -0.08 | [7]; compound concentration: 200uM -0.0678 | [8]; compound concentration: 0.78uM -0.0203 | [8]; compound concentration: 1.56uM -0.0495 | [8]; compound concentration: 3.13uM -0.0618 | [8]; compound concentration: 6.25uM -0.0539 | [8]; compound concentration: 12.5uM 0.0103 | [8]; compound concentration: 25uM -0.0249 | [8]; compound concentration: 50uM -0.0723 | [8]; compound concentration: 100uM 0.0262 | [8]; compound concentration: 200uM -0.109 | [9]; compound concentration: 50uM -0.0451 | [9]; compound concentration: 200uM -0.029 | [10]; compound concentration: 50uM -0.317 | [10]; compound concentration: 200uM -0.194

USP15 (UniProt Q9Y4E8)
UniProt Q9Y4E8, sequence (Q9Y4E8 whole entry): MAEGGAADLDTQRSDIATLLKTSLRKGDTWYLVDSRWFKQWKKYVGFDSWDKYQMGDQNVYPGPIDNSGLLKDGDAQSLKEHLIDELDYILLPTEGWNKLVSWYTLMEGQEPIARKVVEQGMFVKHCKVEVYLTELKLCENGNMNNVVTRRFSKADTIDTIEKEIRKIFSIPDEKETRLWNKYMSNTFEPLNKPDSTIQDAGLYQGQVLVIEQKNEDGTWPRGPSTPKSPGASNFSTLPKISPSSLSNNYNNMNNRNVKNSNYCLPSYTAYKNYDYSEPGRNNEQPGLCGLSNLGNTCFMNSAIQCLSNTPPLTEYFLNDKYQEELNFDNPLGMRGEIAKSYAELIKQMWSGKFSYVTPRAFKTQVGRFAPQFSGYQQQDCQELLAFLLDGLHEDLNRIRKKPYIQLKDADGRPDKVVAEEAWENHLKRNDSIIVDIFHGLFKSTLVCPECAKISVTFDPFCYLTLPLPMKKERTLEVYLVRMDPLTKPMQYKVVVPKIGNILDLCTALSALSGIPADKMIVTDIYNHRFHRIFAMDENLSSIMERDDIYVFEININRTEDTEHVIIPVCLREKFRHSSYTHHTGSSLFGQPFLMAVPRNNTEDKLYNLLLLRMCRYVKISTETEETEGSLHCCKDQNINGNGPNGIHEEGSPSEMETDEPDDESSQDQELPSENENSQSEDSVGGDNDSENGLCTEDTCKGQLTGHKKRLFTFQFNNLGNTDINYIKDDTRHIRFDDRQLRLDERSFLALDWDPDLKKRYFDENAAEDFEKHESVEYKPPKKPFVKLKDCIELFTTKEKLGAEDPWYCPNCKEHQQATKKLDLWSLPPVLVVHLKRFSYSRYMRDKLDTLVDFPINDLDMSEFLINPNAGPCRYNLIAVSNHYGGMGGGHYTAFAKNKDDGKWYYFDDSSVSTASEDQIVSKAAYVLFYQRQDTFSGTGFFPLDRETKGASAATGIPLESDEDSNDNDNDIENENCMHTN
inactive: [1]; compound concentration: 50uM -0.208 | [1]; compound concentration: 200uM -0.456 | [2]; compound concentration: 50uM -0.352 | [2]; compound concentration: 200uM -0.178 | [3]; compound concentration: 50uM -0.273 | [3]; compound concentration: 200uM -0.899 | [4]; compound concentration: 50uM 0.0231 | [4]; compound concentration: 200uM 0.118 | [5]; compound concentration: 50uM -0.104 | [5]; compound concentration: 200uM -0.0799 | [6]; compound concentration: 0.78uM -0.111 | [6]; compound concentration: 1.56uM 0.00504 | [6]; compound concentration: 3.13uM -0.0668 | [6]; compound concentration: 6.25uM 0.00578 | [6]; compound concentration: 12.5uM 0.00284 | [6]; compound concentration: 25uM -0.194 | [6]; compound concentration: 50uM -0.0476 | [6]; compound concentration: 100uM -0.0886 | [6]; compound concentration: 200uM -0.0894 | [7]; compound concentration: 0.78uM -0.15 | [7]; compound concentration: 1.56uM -0.0871 | [7]; compound concentration: 3.13uM -0.0689 | [7]; compound concentration: 6.25uM -0.0495 | [7]; compound concentration: 12.5uM -0.0456 | [7]; compound concentration: 25uM -0.00914 | [7]; compound concentration: 50uM -0.0377 | [7]; compound concentration: 100uM -0.0901 | [7]; compound concentration: 200uM -0.162 | [8]; compound concentration: 0.78uM -0.089 | [8]; compound concentration: 1.56uM -0.101 | [8]; compound concentration: 3.13uM -0.0661 | [8]; compound concentration: 6.25uM 0.0971 | [8]; compound concentration: 12.5uM -0.119 | [8]; compound concentration: 25uM -0.0896 | [8]; compound concentration: 50uM -0.0399 | [8]; compound concentration: 100uM -0.0575 | [8]; compound concentration: 200uM -0.135 | [9]; compound concentration: 50uM -0.143 | [9]; compound concentration: 200uM -0.873 | [10]; compound concentration: 50uM -0.696
active: [10]; compound concentration: 200uM -1.38
